Experimental data: the supplement of paper PMC10849652
Targets with a hit are over-represented here; the source holds about 7,900 in all. About 0.6% of all pairs of compound and target were hits. Values without a mark were called inactive.

What was measured:
Assay in all cases: log2 fold change, soluble protein after heating vs DMSO (PISA); higher = thermal stabilisation; K562 cells, 10 uM, 30 min; active = over 0.2 and 3.5 SD of the protein, either way, in both replicates (recomputed)
[1] = compound: C1COCCN1CCN2C3=CC=CC=C3N=C2NC(=O)C4=CC(=CC=C4)[N+](=O)[O-] [IRAK-1-4 Inhibitor I]
Outline: (§1)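 K562 cells at 2×10^6 cells/mL were given 10 μM compound for 30 min. Aliquots then went through 3 min of heating across 48°C-58°C, were pooled, and were extracted in PBS with 0.5% NP-40 at 4°C, and the supernatant after 21,000xg for 90 min was quantified by TMTpro 16plex LC-MS/MS with channel sums equalised. Thermal stability relative to control samples, from duplicates, is given as log2 fold change.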

[2] = compound: C=CC(=O)N1CCC[C@@H](n2nc(-c3ccc(Oc4ccccc4)cc3)c3c(N)ncnc32)C1 [ibrutinib]
Outline: as §1

[3] = compound: CC(=O)c1cnc2ccc(-c3cc(Cl)c(O)c(Cl)c3)nc2c1N[C@H]1CC[C@H](CN(C)C)CC1
Outline: as §1

[4] = compound: CC(C)(C)Cn1c(N)nc2ccc(-c3[nH]c(C(C)(C)C)nc3-c3ccc(F)cc3)nc21 [ralimetinib]
Outline: as §1

[5] = compound: CC(C)(O)CC(=O)NCCn1ccc2ncnc(Nc3ccc(Oc4cccc(C(F)(F)F)c4)c(Cl)c3)c21
Outline: as §1

[6] = compound: CC(C)C1=C2N=C(C=C(N2N=C1)NCC3=CC=CC=C3)NCCCCCCN
Outline: as §1

[7] = compound: CC(C)C[C@@H](C=O)NC(=O)[C@H](CC(C)C)NC(=O)[C@H](CC(C)C)NC(=O)OCc1ccccc1
Outline: as §1

[8] = compound: CC(C)N(C[C@H]1O[C@@H](n2cnc3c(N)ncnc32)[C@H](O)[C@@H]1O)[C@H]1C[C@@H](CCc2nc3cc(C(C)(C)C)ccc3[nH]2)C1 [pinometostat]
Outline: as §1

[9] = compound: CC1=C(C(CC(=O)N1)C2=CC=C(C=C2)C(F)(F)F)C(=O)NC3=C(C=C4C(=C3)C=NN4)F
Outline: as §1

[10] = compound: CC1=C(C2=C(C=C1)C(=O)C3=CC=CC=C3N2CCCN)C
Outline: as §1

[11] = compound: CC1=C(C=C(C=C1)NC(=O)C2=CC(=CC=C2)C(C)(C)C#N)NC3=CC4=C(C=C3)N=CN(C4=O)C
Outline: as §1

[12] = compound: CC1=C(C=C(C=C1)NC(=O)C2=CC(=CC=C2)N(C)C)NC(=O)C3=CC=C(C=C3)O
Outline: as §1

[13] = compound: CC1=CC=C(C=C1)SC2=C3C=C(SC3=CN=C2)C(=O)N
Outline: as §1

[14] = compound: CC1=NC(=CC=C1)C2=C(N=C(N2)C(C)(C)C)C3=CC4=NC=CN=C4C=C3
Outline: as §1

[15] = compound: CCCCN(Cc1ccc(C(=O)NO)cc1)C(=O)Nc1ccccc1 [Nexturastat A]
Outline: as §1

[16] = compound: CCCS(=O)(=O)Nc1ccc(F)c(C(=O)c2c[nH]c3ncc(-c4ccc(Cl)cc4)cc23)c1F [vemurafenib]
Outline: as §1

[17] = compound: CCCS(=O)(=O)Nc1ccc(F)c(C(=O)c2c[nH]c3ncc(Cl)cc23)c1F
Outline: as §1

[18] = compound: CCCc1cc(C)[nH]c(=O)c1CNC(=O)c1cc(-c2ccnc(N3CCN(C)CC3)c2)cc2c1cnn2C(C)C
Outline: as §1

[19] = compound: CCN(CC)Cc1ccc2cc(COC(=O)Nc3ccc(C(=O)NO)cc3)ccc2c1 [givinostat]
Outline: as §1

[20] = compound: CCN(CCCOc1ccc2c(Nc3cc(CC(=O)Nc4cccc(F)c4)[nH]n3)ncnc2c1)CCOP(=O)(O)O [barasertib]
Outline: as §1

UniProt P23276, sequence (P23276 whole entry, looked up): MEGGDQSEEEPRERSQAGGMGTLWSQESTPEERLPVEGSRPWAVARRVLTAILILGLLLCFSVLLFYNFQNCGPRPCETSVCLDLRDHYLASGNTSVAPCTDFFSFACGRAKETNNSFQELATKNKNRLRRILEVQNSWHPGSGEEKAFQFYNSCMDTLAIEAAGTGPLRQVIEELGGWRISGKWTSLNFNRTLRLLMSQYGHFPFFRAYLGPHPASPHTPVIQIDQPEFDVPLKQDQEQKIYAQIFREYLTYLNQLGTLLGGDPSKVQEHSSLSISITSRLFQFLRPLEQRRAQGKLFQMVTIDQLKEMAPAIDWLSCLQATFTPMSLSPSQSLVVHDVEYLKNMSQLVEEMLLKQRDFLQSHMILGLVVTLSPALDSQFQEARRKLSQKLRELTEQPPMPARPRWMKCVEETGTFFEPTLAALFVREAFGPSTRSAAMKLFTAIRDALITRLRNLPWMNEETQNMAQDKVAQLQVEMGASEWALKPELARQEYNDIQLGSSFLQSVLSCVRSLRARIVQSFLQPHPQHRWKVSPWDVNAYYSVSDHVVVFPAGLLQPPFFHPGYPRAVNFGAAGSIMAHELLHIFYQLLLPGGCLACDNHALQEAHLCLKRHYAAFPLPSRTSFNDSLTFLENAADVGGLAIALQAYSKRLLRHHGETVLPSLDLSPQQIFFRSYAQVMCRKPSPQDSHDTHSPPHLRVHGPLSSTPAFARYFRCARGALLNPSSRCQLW
UniProt Q9H0B6, sequence (Q9H0B6 whole entry, looked up): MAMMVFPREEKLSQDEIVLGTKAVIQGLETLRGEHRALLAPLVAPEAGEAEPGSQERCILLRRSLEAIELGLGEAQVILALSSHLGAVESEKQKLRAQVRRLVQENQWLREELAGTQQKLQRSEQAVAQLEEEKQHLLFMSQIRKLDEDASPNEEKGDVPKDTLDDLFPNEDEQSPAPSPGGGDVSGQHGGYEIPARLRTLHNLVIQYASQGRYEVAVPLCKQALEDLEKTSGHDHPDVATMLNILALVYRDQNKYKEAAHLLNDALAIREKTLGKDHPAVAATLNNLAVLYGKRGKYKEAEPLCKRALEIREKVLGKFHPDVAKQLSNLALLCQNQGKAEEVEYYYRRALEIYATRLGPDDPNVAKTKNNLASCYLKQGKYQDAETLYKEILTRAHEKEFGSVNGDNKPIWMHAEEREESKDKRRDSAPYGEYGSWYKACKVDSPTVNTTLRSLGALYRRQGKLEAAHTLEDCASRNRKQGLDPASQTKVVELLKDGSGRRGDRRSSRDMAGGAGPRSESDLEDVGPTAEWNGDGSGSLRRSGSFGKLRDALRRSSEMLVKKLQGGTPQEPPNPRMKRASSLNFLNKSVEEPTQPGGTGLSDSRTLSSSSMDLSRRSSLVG
UniProt Q96EK5, sequence (Q96EK5 whole entry, looked up): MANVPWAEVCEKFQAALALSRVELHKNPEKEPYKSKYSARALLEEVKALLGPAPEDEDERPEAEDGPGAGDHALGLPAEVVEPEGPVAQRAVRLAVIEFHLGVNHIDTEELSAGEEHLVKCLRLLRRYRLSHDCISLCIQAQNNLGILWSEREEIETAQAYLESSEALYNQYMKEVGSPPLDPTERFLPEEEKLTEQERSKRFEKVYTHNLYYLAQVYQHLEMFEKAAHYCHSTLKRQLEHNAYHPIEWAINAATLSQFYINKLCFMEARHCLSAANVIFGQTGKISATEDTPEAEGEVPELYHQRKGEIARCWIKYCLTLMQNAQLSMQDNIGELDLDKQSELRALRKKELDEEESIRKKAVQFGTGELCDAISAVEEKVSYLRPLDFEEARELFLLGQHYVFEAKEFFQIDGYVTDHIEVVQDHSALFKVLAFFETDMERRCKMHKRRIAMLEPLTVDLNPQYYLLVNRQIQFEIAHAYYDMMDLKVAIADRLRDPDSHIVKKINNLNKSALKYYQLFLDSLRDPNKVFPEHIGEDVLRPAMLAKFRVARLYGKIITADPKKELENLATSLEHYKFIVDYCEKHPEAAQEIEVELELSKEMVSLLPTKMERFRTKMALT
UniProt Q15648, sequence (Q15648 whole entry, looked up): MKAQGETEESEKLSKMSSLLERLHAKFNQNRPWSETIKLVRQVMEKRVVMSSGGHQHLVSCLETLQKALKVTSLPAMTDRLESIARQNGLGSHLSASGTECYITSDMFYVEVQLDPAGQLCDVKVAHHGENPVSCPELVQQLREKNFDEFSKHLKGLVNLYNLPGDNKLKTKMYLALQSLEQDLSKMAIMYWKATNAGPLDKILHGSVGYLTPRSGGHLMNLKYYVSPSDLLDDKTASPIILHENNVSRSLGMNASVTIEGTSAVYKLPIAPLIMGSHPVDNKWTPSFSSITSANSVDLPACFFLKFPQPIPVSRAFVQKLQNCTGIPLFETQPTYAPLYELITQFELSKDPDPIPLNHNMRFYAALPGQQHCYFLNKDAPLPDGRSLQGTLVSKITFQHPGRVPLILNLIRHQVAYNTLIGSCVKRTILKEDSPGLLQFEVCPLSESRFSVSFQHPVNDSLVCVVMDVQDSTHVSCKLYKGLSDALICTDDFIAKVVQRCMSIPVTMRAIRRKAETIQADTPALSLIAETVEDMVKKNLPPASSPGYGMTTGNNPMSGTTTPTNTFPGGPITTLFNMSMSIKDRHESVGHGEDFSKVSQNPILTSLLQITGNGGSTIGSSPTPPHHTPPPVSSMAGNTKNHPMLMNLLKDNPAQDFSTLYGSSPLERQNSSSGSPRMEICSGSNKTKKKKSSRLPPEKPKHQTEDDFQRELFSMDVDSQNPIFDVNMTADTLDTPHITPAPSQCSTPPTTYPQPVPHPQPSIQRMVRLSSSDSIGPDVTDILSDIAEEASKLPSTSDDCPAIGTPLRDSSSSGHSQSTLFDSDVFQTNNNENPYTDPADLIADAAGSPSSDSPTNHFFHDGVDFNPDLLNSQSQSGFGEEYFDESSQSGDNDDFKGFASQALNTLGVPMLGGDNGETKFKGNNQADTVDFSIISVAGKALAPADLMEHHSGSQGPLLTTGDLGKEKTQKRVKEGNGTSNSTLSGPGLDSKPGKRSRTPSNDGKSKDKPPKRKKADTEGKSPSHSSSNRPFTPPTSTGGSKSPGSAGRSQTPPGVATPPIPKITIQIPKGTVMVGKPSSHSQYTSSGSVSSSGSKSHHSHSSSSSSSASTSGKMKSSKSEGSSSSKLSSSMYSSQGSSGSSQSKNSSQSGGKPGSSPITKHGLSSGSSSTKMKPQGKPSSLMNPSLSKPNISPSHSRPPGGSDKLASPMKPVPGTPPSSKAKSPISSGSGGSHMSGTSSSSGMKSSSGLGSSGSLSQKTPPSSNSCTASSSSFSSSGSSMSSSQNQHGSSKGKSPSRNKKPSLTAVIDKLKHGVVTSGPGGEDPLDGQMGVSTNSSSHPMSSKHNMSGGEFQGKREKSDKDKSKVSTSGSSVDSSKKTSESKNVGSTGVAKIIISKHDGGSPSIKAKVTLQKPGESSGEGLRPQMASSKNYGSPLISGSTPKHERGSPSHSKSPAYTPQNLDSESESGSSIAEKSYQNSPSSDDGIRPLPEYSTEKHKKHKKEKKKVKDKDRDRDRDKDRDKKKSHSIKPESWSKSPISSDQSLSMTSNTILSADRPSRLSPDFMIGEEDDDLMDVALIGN
UniProt Q9BRT3, sequence (Q9BRT3 whole entry, looked up): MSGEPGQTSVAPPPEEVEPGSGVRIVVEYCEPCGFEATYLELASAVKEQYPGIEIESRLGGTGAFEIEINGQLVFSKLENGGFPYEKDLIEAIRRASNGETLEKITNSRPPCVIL
UniProt Q8IW41, sequence (Q8IW41 whole entry, looked up): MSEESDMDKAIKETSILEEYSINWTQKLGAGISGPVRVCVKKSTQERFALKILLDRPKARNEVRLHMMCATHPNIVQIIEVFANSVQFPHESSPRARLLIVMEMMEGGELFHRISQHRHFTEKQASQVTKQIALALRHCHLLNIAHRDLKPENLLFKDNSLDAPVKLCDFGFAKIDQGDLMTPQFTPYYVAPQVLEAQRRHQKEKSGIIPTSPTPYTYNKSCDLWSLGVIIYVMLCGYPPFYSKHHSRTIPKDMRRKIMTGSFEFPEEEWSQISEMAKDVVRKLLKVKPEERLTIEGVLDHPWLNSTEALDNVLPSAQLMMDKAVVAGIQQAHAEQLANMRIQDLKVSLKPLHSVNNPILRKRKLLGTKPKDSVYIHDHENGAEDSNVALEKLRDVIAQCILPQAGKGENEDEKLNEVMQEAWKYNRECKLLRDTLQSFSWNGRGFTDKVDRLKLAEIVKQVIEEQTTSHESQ
UniProt Q9BPX6, sequence (Q9BPX6 whole entry, looked up): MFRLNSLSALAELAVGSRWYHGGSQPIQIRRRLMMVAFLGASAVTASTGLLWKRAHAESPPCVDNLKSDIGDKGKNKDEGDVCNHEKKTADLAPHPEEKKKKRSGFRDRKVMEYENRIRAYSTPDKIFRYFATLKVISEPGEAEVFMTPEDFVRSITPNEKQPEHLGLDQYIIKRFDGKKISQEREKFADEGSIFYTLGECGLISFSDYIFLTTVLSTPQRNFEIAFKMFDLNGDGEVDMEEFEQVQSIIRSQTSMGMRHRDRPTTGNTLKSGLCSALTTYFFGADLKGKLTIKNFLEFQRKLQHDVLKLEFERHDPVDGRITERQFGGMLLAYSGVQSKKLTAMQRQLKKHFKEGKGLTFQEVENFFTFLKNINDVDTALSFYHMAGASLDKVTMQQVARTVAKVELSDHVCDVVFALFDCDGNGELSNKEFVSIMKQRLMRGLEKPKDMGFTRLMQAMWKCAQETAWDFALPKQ
UniProt Q07820, sequence (Q07820 whole entry, looked up): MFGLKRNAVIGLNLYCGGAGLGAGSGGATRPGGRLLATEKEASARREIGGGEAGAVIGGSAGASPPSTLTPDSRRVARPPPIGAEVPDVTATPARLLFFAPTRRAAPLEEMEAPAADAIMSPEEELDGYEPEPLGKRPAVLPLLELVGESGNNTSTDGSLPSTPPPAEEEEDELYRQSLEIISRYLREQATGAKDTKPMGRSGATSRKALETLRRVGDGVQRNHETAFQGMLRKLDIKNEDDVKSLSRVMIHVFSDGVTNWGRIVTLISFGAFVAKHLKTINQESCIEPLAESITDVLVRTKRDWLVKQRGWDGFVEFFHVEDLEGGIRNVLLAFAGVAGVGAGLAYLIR

Row | Target | log2 fold change [1] | log2 fold change [2] | log2 fold change [3] | log2 fold change [4] | log2 fold change [5] | log2 fold change [6] | log2 fold change [7] | log2 fold change [8] | log2 fold change [9] | log2 fold change [10] | log2 fold change [11] | log2 fold change [12] | log2 fold change [13] | log2 fold change [14] | log2 fold change [15] | log2 fold change [16] | log2 fold change [17] | log2 fold change [18] | log2 fold change [19] | log2 fold change [20]
1 | KLC2 (UniProt Q9H0B6) | -0.035 | -0.024 | -0.309 (active) | 0.041 | -0.02 | -0.107 | 0.083 | 0.023 | -0.03 | 0.133 | 0.025 | -0.055 | 0.021 | 0.015 | 0.001 | 0.012 | 0.096 | 0.001 | 0.044 | 0.006
2 | KDM3B (UniProt Q7LBC6) | -0.01 | -0.04 | -0.023 | -0.018 | -0.089 | -0.047 | 0.014 | -0.011 | -0.018 | -0.007 | 0.024 | -0.041 | -0.032 | 0.037 | -0.045 | 0.049 | 0.031 | 0.041 | -0.001 | 0.082
3 | LIMD1 (UniProt Q9UGP4) | 0.03 | 0.033 | -0.008 | 0.035 | -0.035 | 0.044 | -0.072 | 0.016 | 0.003 | -0.032 | 0 | 0.009 | 0.037 | -0.012 | -0.022 | 0.024 | 0.084 | 0.019 | 0.02 | -0.017
4 | KEL (UniProt P23276) | -0.001 | 0.052 | -0.028 | -0.011 | 0.054 | 0.025 | -0.102 | -0.02 | -0.006 | 0.041 | -0.004 | -0.061 | 0.117 | 0.01 | 0.117 | -0.009 | -0.015 | -0.014 | -0.056 | -0.029
5 | MICU1 isoform 3 (UniProt Q9BPX6) | 0 | -0.009 | -0.025 | 0.007 | -0.016 | -0.285 (active) | 0.08 | 0.076 | 0.067 | 0.09 | -0.002 | 0.052 | -0.003 | -0.028 | 0.117 | -0.049 | 0.042 | -0.001 | 0 | 0.012
6 | MED1 (UniProt Q15648) | -0.049 | 0.002 | -0.28 (active) | 0.032 | -0.008 | -0.106 | 0.033 | 0.189 | 0.019 | 0.027 | -0.043 | 0.084 | -0.067 | -0.06 | 0.079 | -0.028 | -0.034 | -0.006 | 0.001 | -0.023
7 | KIFBP (UniProt Q96EK5) | -0.019 | 0.011 | -0.033 | -0.02 | -0.045 | -0.172 | 0.2 | 0.019 | -0.034 | 0.054 | 0.019 | 0.034 | 0.052 | 0.027 | -0.107 | 0.067 | 0.093 | -0.013 | -0.004 | 0.022
8 | KDELR2 (UniProt P33947) | -0.007 | 0.03 | -0.14 | 0.127 | -0.035 | -0.047 | -0.568 (active) | -0.008 | 0.024 | 0.103 | 0.058 | 0.099 | 0.064 | -0.094 | -0.13 | -0.079 | -0.054 | -0.128 | -0.064 | 0.036
9 | MAP1LC3B2 (UniProt A6NCE7) | -0.002 | -0.053 | -0.059 | -0.026 | 0.008 | -0.087 | 0.009 | -0.008 | -0.041 | -0.01 | 0.021 | -0.034 | -0.029 | 0.04 | -0.028 | 0.088 | 0.01 | 0.041 | 0.038 | 0
10 | MAPKAPK5 (UniProt Q8IW41) | 0.029 | -0.003 | 0.052 | 0.029 | -0.139 | 0.218 | 0.055 | -0.042 | -0.161 | 0.002 | 0.004 | -0.02 | -0.015 | 0.013 | 0.003 | 0.028 | 0.11 | 0.038 | 0.225 | -0.03
11 | MIEN1 (UniProt Q9BRT3) | 0.105 | -0.029 | -0.051 | -0.075 | -0.091 | 0.074 | -0.036 | 0.019 | 0.004 | 0.045 | -0.011 | -0.029 | 0.036 | -0.054 | -0.002 | 0.081 | 0.073 | 0.016 | 0 | 0.132
12 | MCL1 (UniProt Q07820) | 0.052 | 0.095 | -0.036 | 0.175 | -0.054 | -0.234 | 0.295 | -0.186 | 0.091 | -0.117 | -0.022 | -0.047 | 0.048 | 0.048 | 0.08 | -0.057 | -0.164 | 0.084 | 0.075 | -0.027
13 | KIAA1324L (UniProt A8MWY0) | 0.027 | -0.056 | -0.052 | -0.024 | -0.038 | 0.024 | 0 | -0.008 | 0.034 | -0.037 | -0.065 | -0.022 | 0.028 | 0.002 | 0.045 | 0.002 | -0.048 | 0.05 | 0.032 | 0.002
14 | KNTC1 (UniProt P50748) | -0.084 | -0.028 | 0.058 | -0.007 | 0.012 | -0.157 | 0.039 | 0.095 | -0.02 | -0.008 | -0.027 | -0.003 | -0.021 | 0.026 | 0.034 | 0.042 | 0.036 | 0.092 | 0.082 | 0.035
15 | LPIN1 isoform 7 (UniProt Q14693) | 0.035 | 0.029 | -0.379 (active) | 0.016 | -0.033 | -0.054 | 0.046 | 0.082 | 0.092 | 0.006 | -0.022 | 0.018 | -0.022 | -0.026 | -0.023 | -0.004 | 0.015 | 0.029 | 0.012 | 0.023
16 | KHDRBS1 (UniProt Q07666) | -0.069 | 0.038 | -0.002 | 0.016 | 0.073 | -0.039 | 0.017 | -0.052 | -0.012 | 0.621 (active) | 0.086 | -0.006 | -0.082 | 0.111 | 0.077 | 0.075 | -0.068 | 0.034 | 0.005 | -0.106
